# Experimental data taken from PubChem BioAssay (NCATS).
# Records with an inconclusive call do not appear. A number with no mark means an inactive call. Calls of active or inactive are those of the source. Calls follow the shape of the dose curve; as a rule, active = well fitted cell-killing curve with a large enough effect; inconclusive = small, poorly fitted or top-dose-only effect; inactive = no such curve, though single readings can be large or run the other way.
# Assay: Cell Viability - LYMP2-001 (AID 921); also: nearly all actives have a fitted effect of over 70% in size;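 as to activity change, negative = cytotoxic: 0% = DMSO only and full inhibition = tetraoctylammonium bromide control wells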
# Details: LYMP2-001 lymphoblastoid cell viability; series mostly up to 92.2 µM; activity change, negative = cytotoxic: at the top concentration
# In short: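 qHTS, 1536-well; lymphoblastoid cells, 24 hr compound, 37 C; ATP by CellTiter-Glo, 30 min RT; luminescence; Hill-fit AC50.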
# Potency is read from the fitted curve at half-maximal effect.
SMILES,Potency,"activity change, negative = cytotoxic"
CCOC(=O)c1ccccc1C(=O)OCC,inactive,
CC(C)(C)c1cc(O)ccc1O,39.8 µM (active),
C[C@H]1CCC[C@H](O)CCCCCc2cc(O)cc(O)c2C(=O)O1,,9.69%
O=C1CCO1,,-11.3%
O=Cc1ccco1,,-18.3%
S=C=S,,-17.5%
